Among all 220,000 compounds or so, about 8,200 (3.7%) were called active. The sample holds actives, similar compounds and a random draw of the others, so the mix is not that of the screen. A number with no mark means an inactive call.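 How the source made its calls: active means compounds that reduced the stress-induced luciferase reporter signal by more than about 70% of percent inhibition (limit read from the data); inactive means the rest.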

A short description of the experiment: blockers of ER-stress CHOP reporter expression – cell-based, unfolded protein response, luciferase reporter, primary screen (AID 2732).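 Further: 0% = tunicamycin plus vehicle and 100% = wells without tunicamycin.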 The following applies: CHO-K1 CHOP-promoter luciferase, tunicamycin-induced, 15-18 h; at 10 µM; hits give high values. (Reporter assays use an easily measured gene product as a stand-in for the process of interest.)
Consider `Nc1cccc(S(=O)(=O)Nc2ccc(SC(F)F)cc2)c1`, for which the inhibition was 6.78%.

As for `O=S(=O)(c1ccc(F)cc1)N1CCN(Cc2ccccc2C(F)(F)F)CC1`, the inhibition is 88% (active).

Consider `Cc1ccc(SCCC(=O)Nc2cc(C)on2)cc1`, for which the inhibition was 20.7%.

For `NC1=NC[C@@H](Cc2ccc(O)cc2)N1CC1CCCCC1`, the inhibition is -9.28%.

In the case of `COc1ccc(N2CCC(CNC(=S)Nc3c(C)cccc3C)C2)cc1` (stereo not given), the inhibition is 18.6%.

With `CCOC(=O)C1=C(CN2CCc3ccccc32)NC(=O)NC1c1ccc(Cl)cc1` (stereo not given), the inhibition was 85.1% (active).

As for `Cc1cccc(-[n+]2c(-c3cccc(Br)c3)[nH]c3nc4ccccc4nc32)c1`, the inhibition is 18.3%.

Consider `COC(=O)c1ccccc1OCC(=O)N1CCN(c2ccc(Cl)cc2)CC1`, for which the inhibition is 22.2%.

Turning to `CCOC(=O)c1sc(NC(=O)CSc2nnc(-c3ccco3)o2)c(C(=O)OCC)c1C`, the inhibition was 19.2%.

For `O=[N+]([O-])/C=C1\CCCCCN1`, the inhibition was -14.7%.

Turning to `COc1ccccc1/C=C/C=N/NC(=O)CN1CCN(Cc2ccccc2)CC1`, the inhibition is 24.4%.

As to `Cc1ccc(C(c2nnnn2CS(=O)(=O)c2ccc(C)cc2)N2CCC(C(N)=O)CC2)cc1` (stereo not given), the inhibition was 33.9%.

On to `Cc1ccc(NC(=S)NC(NC(=O)Cc2cccc3ccccc23)C(Cl)(Cl)Cl)cc1` (stereo not given), for which the inhibition is 110% (active).

In the case of `COc1ccc(COC(=O)c2n[nH]c3ccccc23)cc1F`, the inhibition was 97.2% (active).

For the molecule `COc1cc(N2C(=O)CC3(CCCC3)CC2=O)cc(OC)c1OC`, the inhibition is -7%.

On to `COc1cc(C2C(C#N)=C(C)NC3=C2C(=O)CC(C)(C)C3)ccc1O` (stereo not given), for which the inhibition is 49.1%.

For `Cc1nc(=O)c(-c2ccccc2)c(C)n1-c1ccc(Br)cc1`, the inhibition was 3.14%.

With `CCOC(=O)COc1nc(C)cc(C(F)(F)F)c1C#N`, the inhibition was 16.9%.

As to `O=C(c1ccc(Cl)cc1)c1cnc(Nc2ccccc2)s1`, the inhibition is 70.1% (active).

Turning to `CCOC(=O)C(=O)C1C(=O)Nc2ccccc21` (stereo not given), the inhibition is 17.5%.

Take `C=CC[n+]1c(-c2ccc(C)cc2)csc1NNC(=O)Nc1ccccc1`: the inhibition is 75.9% (active).

Regarding `COc1cccc(OC)c1C(=O)Nc1ccc(N2CCCCC2)cc1`, the inhibition was 15.2%.

As to `CCCc1nc(-c2ccccc2O)n(-c2ccccc2)n1`, the inhibition is 40.5%.

For `O=C(O)COCC(=O)NCc1csc2ccc(Cl)cc12`, the inhibition was 1.58%.

On to `Cc1noc(C)c1COc1ccc2ccc(=O)oc2c1`, for which the inhibition is 2.13%.

Take `C=CS(=O)c1sc(Cl)c(N2CCOCC2)c1[N+](=O)[O-]` (stereo not given): the inhibition was 106% (active).

Consider `Cn1cc(/C=C/c2nc3ccccc3c(=O)n2-c2cccc([N+](=O)[O-])c2)c2ccccc21`, for which the inhibition was 86% (active).

`NNC(=O)c1ccc(COCC(F)(F)C(F)F)cc1`: the inhibition was -2.57%.

Turning to `COc1ccc(/C=C2\N=C3CCCN3C2=O)cc1`, the inhibition is -36.1%.

`CCC1S/C(=N/N=C/c2ccco2)NC1=O` (stereo not given): the inhibition was 40.4%.

For `O=C(CCCN1C(=O)/C(=C\c2ccccc2)SC1=S)Nc1ccccc1O`, the inhibition is 27%.

For the molecule `Nc1c(Cl)cc(S(N)(=O)=O)cc1S(N)(=O)=O`, the inhibition was 4.35%.

On to `COCCOC(=O)C1=C(C)N=c2s/c(=C\c3cccs3)c(=O)n2C1c1cccs1` (stereo not given), for which the inhibition is 4.98%.

As for `CSc1nnc(-c2ccc(C(F)(F)F)cn2)o1`, the inhibition is -2.28%.

As to `O=[N+]([O-])c1ccc(N/N=C2/CCCCC2c2ccccn2)c([N+](=O)[O-])c1` (stereo not given), the inhibition was 80.1% (active).

Regarding `Cc1ccc(SCc2c(C(=O)N/N=C/C3CC=CCC3)nnn2-c2nonc2N)cc1` (stereo not given), the inhibition was 36.4%.

`C/C(CC(C)C)=N\Oc1nc(C)cc(C)n1`: the inhibition is -11.9%.

Consider `Cc1cc(C)c(C#N)c(SCC(=O)Nc2ccccc2)n1`, for which the inhibition was 41.3%.

In the case of `O=[N+]([O-])c1cc(Cl)cc(/C=N/NC(=S)Nc2cc(S(=O)(=O)N3CCOCC3)ccc2Cl)c1O`, the inhibition is 24.1%.

`CCN1/C(=C/C(=S)Nc2ccccc2)Sc2ccccc21`: the inhibition is -10.3%.

As for `O=[N+]([O-])c1c(NCCO)cc(Sc2nc3ccccc3s2)c2nonc12`, the inhibition is 108% (active).

Turning to `O=C1/C(=C/c2cccs2)SC(=S)N1C1CCS(=O)(=O)C1` (stereo not given), the inhibition is 8.4%.

Regarding `O=C(CC(O)(C(F)(F)F)C(F)(F)F)Nc1ccc(Cl)c(Cl)c1`, the inhibition was 86% (active).

As for `O=C(CCCCCN1C(=O)c2cccc3cccc(c23)C1=O)NCc1ccco1`, the inhibition was 7.37%.

Regarding `O=C(NCCCN1CCOCC1)c1ccc([N+](=O)[O-])cc1[N+](=O)[O-]`, the inhibition was -3.24%.

Consider `CSc1ccc(S(=O)(=O)NC2CCCCC2)cc1`, for which the inhibition was 1.25%.

Consider `Cc1ccc(NC(=O)Nc2nnc(-c3ccncc3)s2)cc1`, for which the inhibition was 40.9%.

`CCn1c(SCC(=O)Nc2sc(C)c(C)c2C#N)nnc1C1CC1`: the inhibition was 5.65%.

For the molecule `CN(C)CCOc1ccc(Cl)cc1C(C)(C)C`, the inhibition is -2.87%.

With `O=C(Nc1ccc2oc(-c3ccc4ccccc4c3)nc2c1)c1cccs1`, the inhibition is -26.2%.

On to `CCc1c(C)sc(NC(=O)/C=C/c2ccc3c(c2)OCO3)c1C(=O)OC`, for which the inhibition is 1.72%.

In the case of `CSCC[C@H](NC(=O)CCCn1nnc2ccccc2c1=O)C(=O)O`, the inhibition is 4.06%.

Regarding `O=C1CCCCC1C(=O)c1ccccc1` (stereo not given), the inhibition is 8.57%.

Regarding `CC(NC(=S)Nc1ccccc1)C(c1cccs1)N1CCOCC1` (stereo not given), the inhibition was -3.16%.

With `CC(=O)N(OCc1ccc(OC(C)C)c(Cl)c1)C(C)=O`, the inhibition was -4.06%.

`CCN1C(=O)/C(=C\N2CCN(c3ccccc3)CC2)SC1=S`: the inhibition is 23.4%.

For the molecule `O=C1N/C(=N\N=C\c2ccco2)SC1Cc1ccc(F)cc1` (stereo not given), the inhibition was 2.81%.

For `CO/N=C/c1ccc(N2CCN(C(=O)c3cccc(Cl)c3)CC2)c([N+](=O)[O-])c1`, the inhibition was 71.8% (active).

With `C/C=C(/C)C(=O)O[C@@H]1c2cc3c(c4c2[C@@]2(CO4)C(=O)C(OC)=C(OC)C=C2C[C@@H](C)[C@H]1C)OCO3`, the inhibition was 2.19%.

For the molecule `Cc1ccc(C(=O)OC2CCCN(C)C2)cc1` (stereo not given), the inhibition is 7.84%.

Regarding `CCOC(=O)Cn1c(=O)oc2cc(S(=O)(=O)NCC3CCCO3)ccc21` (stereo not given), the inhibition was 22.5%.

Take `COC(=O)C1=C(C)N(C)C(C)=C(C(=O)OC)C1c1cccc(Br)c1`: the inhibition is 71.4% (active).

Turning to `CCC(=O)c1ccc(OCC(O)CN2CCN(c3cccc(C(F)(F)F)c3)CC2)cc1` (stereo not given), the inhibition was 84.2% (active).

Consider `CCOC(=O)N/N=C1\CC(C)S(=O)(=O)c2ccc(Cl)cc21` (stereo not given), for which the inhibition was -26.8%.

As to `O=[N+]([O-])c1cccc(Nc2c3ccccc3nc3ccccc23)c1`, the inhibition was 47.9%.

Turning to `COc1ccc(C(=O)c2oc3ccc(Br)cc3c2NC(C)=O)cc1`, the inhibition is 10%.

Consider `S=c1[nH]nc(-c2ccccc2)n1/N=C/c1c[nH]c2ccccc12`, for which the inhibition was 30.5%.

With `Cn1c(=O)c2c(nc(OCc3cccnc3)n2Cc2ccccc2)n(C)c1=O`, the inhibition is 7.91%.

Consider `CCOc1ccc2nc(Nc3nc4ccc(NC(C)=O)cc4s3)sc2c1`, for which the inhibition was 106% (active).

For `C=CCNC(=O)c1ccc(C)c(Br)c1`, the inhibition is 24.2%.

In the case of `O=C(NNc1ncnc2c1cnn2-c1ccccc1)c1ccco1`, the inhibition is 2.45%.

Regarding `N#CCCCn1c(O)c(N=NC(=O)C(O)c2ccccc2)c2ccccc21` (stereo not given), the inhibition was 11.1%.

For the molecule `COc1cc(C)c(Cl)cc1S(=O)(=O)n1ccnc1`, the inhibition was 14.6%.

Turning to `O=C1NC(=Nc2ccc(Cl)cc2)SC1Cc1cccc(Cl)c1Cl` (stereo not given), the inhibition was 94.3% (active).

For `CC1Cc2ccccc2N1CC(=O)Nc1ccc(S(N)(=O)=O)cc1` (stereo not given), the inhibition was -11.8%.

Consider `CCOc1c(Nc2cccc(Cl)c2)c(=O)c1=O`, for which the inhibition is 18.3%.

Consider `CC(C)n1c(CN2CCN(Cc3ccccc3)CC2)nc2ccccc21`, for which the inhibition is -0.64%.

With `COc1cccc(-c2nnc(NC(=O)c3ccc(S(=O)(=O)N(CC(C)C)CC(C)C)cc3)o2)c1`, the inhibition was 108% (active).

In the case of `O=c1c2c3c(sc2n(CCN2CCCC2)c(=O)n1Cc1ccccc1)CCCCC3`, the inhibition was 44.2%.

Consider `O=C1/C(=C/c2ccc3c(c2)OCO3)CCC/C1=C\c1ccc2c(c1)OCO2`, for which the inhibition is 10.8%.

As for `CC(C)(C)NC(=O)Cn1nnc(-c2ccccc2Cl)n1`, the inhibition was 2.55%.

As for `COC(=O)N(NC(=O)C(O)(C(C)C)C(C)C)c1ccccc1`, the inhibition is 16%.

In the case of `c1ccc(CSc2nnc(-c3ccco3)c(-c3ccco3)n2)cc1`, the inhibition is -37.2%.

For the molecule `O=C(Nc1n[nH]c(C(F)(F)F)n1)c1cccs1`, the inhibition was 3.43%.

Turning to `Cn1nccc1NS(=O)(=O)c1ccc(F)cc1`, the inhibition is -5.82%.

With `NC(=O)C1(N2CCCCC2)CCN(C(=S)Nc2ccc(Cl)cc2)CC1`, the inhibition was 8.9%.

With `O=C(COC(=O)c1ccc(S(=O)(=O)Nc2ccccc2)cc1)NCC1CCCO1` (stereo not given), the inhibition is 0.29%.

As to `COC(=O)NC1(C(F)(F)F)NC(=O)N(C2CCCCC2)C1=O` (stereo not given), the inhibition was 2.29%.

As to `CCOc1cc(/C=N/O)cc(Br)c1OC`, the inhibition is 23.6%.

As to `CCn1c(SCC(=O)N/N=C/c2ccncc2)nc2ccccc21`, the inhibition was 24.8%.

Regarding `CCCCOC(=O)c1[nH]c(C)c(C(=O)OC)c1C`, the inhibition was -2.34%.

Turning to `Clc1cccc(CN2COc3c(cc(Cl)c4cccnc34)C2)c1`, the inhibition is 108% (active).

In the case of `Cc1cc(C)nc(S/C=C/C(=O)c2ccccc2)n1`, the inhibition was 24.8%.

For `OC(c1ccccc1)C(CN1CCOCC1)c1ccccc1` (stereo not given), the inhibition was 9.34%.

In the case of `c1ccc(-c2oc3ncnc(N4CCOCC4)c3c2-c2ccccc2)cc1`, the inhibition is 57.6%.

Usually inhibition stands for the change of the read-out against control, counted positive when it falls.
